PubChem BioAssay AID485314 (National Center for Advancing Translational Sciences (NCATS), 2010)
Out of some 340,000 compounds screened, about 4,500 (1.3%) were called active. About 5% were inconclusive and are not listed. This is one part of a sample in which actives are shown more often than they occur. Calls come from the whole dose curve; as a rule, active = well fitted inhibition curve with a large enough effect; inconclusive = small, poorly fitted or top-dose-only effect, or another doubt; inactive = no such curve, though single readings can be large or run the other way.

Target: DNA polymerase beta (Homo sapiens) (UniProt P06746)
Test: qHTS Assay for Inhibitors of DNA Polymerase Beta
Details: Pol beta primer extension/strand displacement, fluorescence kinetic; series mostly up to 114 µM; activity change, negative = inhibition: at the top concentration
Method in brief: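 Reaction started by 50 nM substrate onto compound-treated Pol beta (10 nM, 15 min preincubation, room temperature); plates read at 0 min and 10 min. Normalized concentration-effect data fitted by four-parameter Hill equation.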
% is set by controls: 0 for no effect and ±100 for the full control effect; potency is the fitted concentration of half-maximal effect.

SMILES	activity change, negative = inhibition	Potency
CCn1cc(C(=O)N2CCN(c3cc(C)ccc3C)CC2)c(=O)c2cc(S(=O)(=O)N(C)C3CCCCC3)ccc21	18.9% (inactive)	–
CCOC(=O)c1c(NC(=O)Cc2coc3ccc(CC)cc23)sc2c1CCC2	18.5% (inactive)	–
CCOc1cccc(-c2nn3c(-c4ccccn4)nnc3s2)c1	29.3% (inactive)	–
O=C(CSc1ncc(CO)n1Cc1ccc(Cl)cc1)NCc1ccc(F)cc1	21.7% (inactive)	–
Cc1ccc(OCCn2c(CNc3ccccc3C)nc3ccccc32)cc1	-1.75% (inactive)	–
O=c1c2ccccc2oc2nc(C3CCCCC3)n(Cc3ccco3)c(=O)c12	-1.37% (inactive)	–
CCSc1nnc(NC(=O)c2cc(=O)c3cc(C)c(C)cc3o2)s1	-16.3% (inactive)	–
CCOC(=O)c1ccc(NC(=O)Cc2cccs2)cc1	1.56% (inactive)	–
Cc1cc(C)c2oc(C(=O)Nc3ccc(S(=O)(=O)N(C)c4ccccc4)cc3)cc(=O)c2c1	26.5% (inactive)	–
Cc1cccc(-c2nc(SCc3ccc(Br)cc3)n3[nH]c(=O)cc3n2)c1	-25.2% (inactive)	–
Cc1ccc(-c2cc(C(=O)NN)n[nH]2)o1	-2.94% (inactive)	–
Cc1ccc(-n2nc3ccc(NC(=O)/C=C/c4ccco4)cc3n2)cc1C	–	44.7 µM (active)
CCOc1cc(CNC(=O)c2sc3ncnc(N(C)C4CCCCC4)c3c2C)ccc1OC	-1.77% (inactive)	–
CCOc1ccc(-n2c(O)c(/C=N/c3ccnn3Cc3ccncc3)c3ccccc3c2=O)cc1	11.5% (inactive)	–
Cc1ccc2nc(COc3ccccc3NC(=O)Nc3ccc(F)c(Cl)c3)cc(=O)n2c1	2.36% (inactive)	–
O=C(Nc1ccccc1)c1nnsc1S(=O)(=O)c1ccc(Cl)cc1	–	44.7 µM (active)
Cc1ccccc1Nc1nnc(SCC(=O)c2cc3ccccc3o2)s1	-1.02% (inactive)	–
Cc1cccc(NC(=O)C2CCN(C(=O)NC3CCCCC3)CC2)c1	7.66% (inactive)	–
O=C(CSc1ncc(S(=O)(=O)c2ccc(Br)cc2)c(=O)[nH]1)Nc1ccc2c(c1)OCCO2	-20% (inactive)	–
CCc1nc2ccccc2n(CCOCCOCCn2c(=O)c(CC)nc3ccccc32)c1=O	–	35.5 µM (active)
CCOC(=O)c1c(C)oc2nc(C)nc(N(CC(C)C)CC(C)C)c12	-0.894% (inactive)	–
O=C(Cc1ccc([N+](=O)[O-])cc1)N/N=C/c1ccco1	5.52% (inactive)	–
Oc1cccc(/C=N/Nc2ccc(Cl)nn2)c1O	–	39.8 µM (active)
COc1cccc(/C=N/NC(=O)c2[nH]nc3c2CCc2ccccc2-3)c1O	–	8.91 µM (active)
CC(/C=C/C1(O)C(C)CC(=O)CC1(C)C)OC1OC(CO)C(O)C(O)C1O (stereo not given)	–	28.2 µM (active)

SMILES	activity change, negative = inhibition	Potency
O=C(OCc1cc(=O)n2nc(C3CC3)sc2n1)c1ccccc1Cl	15.1% (inactive)	–
Nc1c(Cl)cc(S(N)(=O)=O)cc1S(N)(=O)=O	–	25.1 µM (active)
CCOC(=O)c1c(NC(=O)c2ccc(S(=O)(=O)N(CC)CC)cc2)sc2c1CCCCC2	-0.222% (inactive)	–
COc1ccc(-c2nn(-c3ccccc3)cc2/C=C2/SC(=S)N(CCCC(=O)O)C2=O)c(C)c1	5.41% (inactive)	–
COc1ccc(Cc2nnc(NC(=O)Cc3cccs3)s2)cc1	–	2 µM (active)
COc1ccc(CCNc2nc3c(-c4cccc(F)c4)nnn3c3ccccc23)cc1OC	40.6% (inactive)	–
CCOc1ccc(Nc2c(S(=O)(=O)c3ccccc3)cnc3ccccc23)cc1	-23.2% (inactive)	–
Cc1cccc(NC(=O)NC2(C)CCS(=O)(=O)C2)c1 (stereo not given)	22.6% (inactive)	–
Clc1cccc(-c2nc3nc4ccccc4nc3n2Cc2ccco2)c1	-2.15% (inactive)	–
CCOC(=O)c1cc(-c2ccccc2)n(CCC(=O)Nc2ccccc2CC)c1C	0.554% (inactive)	–
COc1ccc(-n2c(C)nc3c(cnn3-c3ccc(F)cc3)c2=O)cc1	42.6% (inactive)	–
CCc1ccc(NC(=O)Cn2c(=O)n(CCC(=O)NCc3ccc4c(c3)OCO4)c(=O)c3ccccc32)cc1	34.8% (inactive)	–
COCCCn1c(Cc2csc(Nc3cccc(Cl)c3)n2)nnc1SCC(=O)OC1CCCCC1	–	44.7 µM (active)
CCCCOc1ccc(CNC(=O)c2ccc3c(c2)N(C)C(=O)C2CCCCN32)cc1 (stereo not given)	7.82% (inactive)	–
Cc1ccc(CN2CCc3nc(N4CCN(C)CC4)ncc3C2)cc1	32% (inactive)	–
COc1ccc(NC(=O)c2sc3nc[nH]c(=O)c3c2C)cc1	2.14% (inactive)	–
CC1=C(C)C(=O)OC(C(C)C2CCC3C4CC=C5CC(OC6OC(COC7OC(CO)C(O)C(O)C7O)C(O)C(O)C6O)CC(O)C5(C)C4CCC23C)C1 (stereo not given)	0.697% (inactive)	–
COc1ccc(N2CCN(C(=O)CSCc3nc(-c4ccccc4Cl)oc3C)CC2)cc1	-7.35% (inactive)	–
CC(=O)OC1=C(C(C)=O)N(Cc2ccccc2)S(=O)(=O)c2ccccc21	18.8% (inactive)	–
CCc1ccc(NC(=O)c2sc3nc4c(cc3c2N)CN(CC)CC4)cc1	-13.7% (inactive)	–
O=C(O)C(c1ccccc1)N1C(=O)/C(=C\c2ccc(-c3cccc(Cl)c3)o2)SC1=S (stereo not given)	–	50.1 µM (active)
CN1C(=O)/C(=C/c2ccco2)SC1=Nc1cccc(C(=O)O)c1	–	17.8 µM (active)
O=C(COc1ccc(/C=N/NC(=O)c2ccc(O)cc2)cc1)Nc1ccc([N+](=O)[O-])cc1	–	2.24 µM (active)
Cc1cccc(N2CCN(S(=O)(=O)c3ccc4[nH]c5c(c4c3)CCCCC5)CC2)c1C	5.75% (inactive)	–
CCS(=O)(=O)C1=NSC2=NC(=O)/C(=C\c3cc(C)n(-c4cccc(OC)c4)c3C)C(=N)N21	-1.06% (inactive)	–

SMILES	activity change, negative = inhibition	Potency
COc1ccc(C(=O)/C=C/c2cccnc2)c(OC)c1	7.61% (inactive)	–
CCc1nnc(NS(=O)(=O)c2ccc(NC(=S)NC(=O)c3cccs3)cc2)s1	-13.3% (inactive)	–
CCOc1ccc2[nH]c(=O)c(CN(CCCO)S(=O)(=O)c3ccc(F)cc3)cc2c1	8.93% (inactive)	–
Cc1cccc(NC(=O)C2CC(=O)OC23CCCC3)c1 (stereo not given)	–	28.2 µM (active)
O=C(O)CCC(=O)N(Cc1cccs1)Cc1cccs1	–	44.7 µM (active)
Cc1sc(C2C(C#N)=C(N)N(c3cccc(Cl)c3)C3=C2C(=O)CCC3)cc1CN1CCOCC1 (stereo not given)	16.6% (inactive)	–
COc1ccc(/C=C2\SC(=S)N(CCC(=O)Nc3cccc(C(=O)O)c3)C2=O)cc1OC	–	70.8 µM (active)
O=C1c2ccccc2NC(c2ccc(-c3cccc(Cl)c3)o2)N1O (stereo not given)	1.84% (inactive)	–
COc1ccccc1/C=C/c1nc(C#N)c(NC(C)c2ccccc2)o1 (stereo not given)	17.7% (inactive)	–
Cc1ccc(NC(=O)CCC(=O)c2ccc(Br)cc2)cc1	–	89.1 µM (active)
CCOC(=O)C1=C(CC)Nc2ccccc2N=C1N	9.29% (inactive)	–
Cc1ccc(OC(=O)CCC(=O)Nc2ccc(Br)cc2)cc1	5.33% (inactive)	–
COc1cc(NC(=O)CSc2nc3nc(C)c(Cc4ccc(C)cc4)c(C)n3n2)cc(OC)c1OC	-28.1% (inactive)	–
Cc1ccc(-c2cnc(C3CC3)o2)cc1S(=O)(=O)Nc1cccc(C)c1C	-2.43% (inactive)	–
CCSc1ncnc2c(C#N)c3n(c12)CCCCC3	-0.0615% (inactive)	–
COCCCNC(=O)c1ccc(NC(=O)c2nsc3ccccc23)cc1	-0.898% (inactive)	–
COc1cccc(CNC(=O)Cc2csc3nc(-c4ccccc4)cn23)c1	0.953% (inactive)	–
O=C(COC(=O)c1ccco1)NCc1ccc(Cl)cc1	-9.59% (inactive)	–
CCc1nc(Nc2ccc(NC(C)=O)cc2)c2oc3ccccc3c2n1	13.3% (inactive)	–
O=C(CSc1nc2ccccc2o1)N/N=C/c1ccccc1C(=O)O	29.7% (inactive)	–
CCCOc1cccc(C(=O)Nc2cccc(NC(=O)c3ccc(C(C)(C)C)cc3)c2)c1	0.549% (inactive)	–
Cc1c(C)c2ccc(OCC(=O)N3CCC(C(=O)O)CC3)c(C)c2oc1=O	6.9% (inactive)	–
COc1ccc(N(Cc2cc3cc(OC)ccc3[nH]c2=O)S(C)(=O)=O)cc1	–	4.47 µM (active)
COc1ccccc1-c1ccnc2[nH]n(-c3ccccc3)c(=O)c12	-9.8% (inactive)	–
CC1Cc2cc(S(=O)(=O)CCC(=O)NCc3ccc(Cl)cc3)ccc2N1C(=O)C1CC1 (stereo not given)	-0.0771% (inactive)	–

SMILES	activity change, negative = inhibition	Potency
Cc1ccc2nc(-c3ccncc3)cc(C(=O)Nc3ccc4c(c3)OCCO4)c2c1	10.7% (inactive)	–
CC(C)c1cc(C(=O)N/N=C/C(Br)=C/c2ccccc2)n[nH]1	-7.2% (inactive)	–
Cc1nn(-c2ccc(N3CCCCC3)nn2)c(C)c1CCC(=O)NCc1ccc(F)cc1	-15.3% (inactive)	–
Cc1ccc(Cl)cc1NC(=O)Cc1ccc(-n2c(C)nc3cccnc32)cc1	-2.17% (inactive)	–
Cc1ccc(-c2nc3ccccn3c2Nc2c(C)cccc2C)o1	26.6% (inactive)	–
O=C(CC1N=C2c3ccccc3N=C(SCc3cccc(Cl)c3)N2C1=O)NCc1ccc2c(c1)OCO2 (stereo not given)	1.32% (inactive)	–
O=C(C1CCC1)N1CCN(c2ccccc2)CC1	12.2% (inactive)	–
CC(=O)Nc1ccc(NC(=O)COc2ccc(-c3ccccc3)cc2)cc1	2.33% (inactive)	–
CC(C)c1ccc(Cn2c(COc3ccccc3)nc3ccccc32)cc1	19.8% (inactive)	–
CCc1cccc(C)c1NC(=O)CSc1nnc(-c2ccco2)n1N	0.0582% (inactive)	–
CCCS(=O)(=O)Nc1cccc(-c2cn3ccsc3n2)c1	-12.8% (inactive)	–
Cc1cc(C)n2nc(SCC(=O)NC(=O)NCc3ccco3)nc2n1	-25.1% (inactive)	–
CCc1nnc(NC(=O)C2CCCN2S(=O)(=O)c2ccccc2)s1 (stereo not given)	-1.63% (inactive)	–
Cc1nnc(SCC2=C(C(=O)O)N3C(=O)C(NC(=O)Cn4nc(C)c(Cl)c4C)C3SC2)s1 (stereo not given)	–	39.8 µM (active)
COc1ccc(NC(=O)Cn2nnc(C(=O)NCCc3ccc(OC)c(OC)c3)c2N)cc1	0.0268% (inactive)	–
COc1cccc(C(=O)Nc2ccc(-c3cc(C(F)(F)F)nn3-c3ccccc3)cc2)c1	10.5% (inactive)	–
COc1ccc(-c2cc(C(=O)NCc3cc(OC)c(OC)c(OC)c3)[nH]n2)cc1	26.1% (inactive)	–
CCOc1ccccc1CNC(=O)Nc1cn(CC(C)C)c(=O)c2ccccc12	5.13% (inactive)	–
Cc1cc(NC(=O)c2cccc(Cl)c2)ccc1-c1cc2ccccc2oc1=O	-1.24% (inactive)	–
Cc1ccc2nc(-c3ccc(O)cc3)c(Nc3ccc4c(c3)OCO4)n2c1	39.3% (inactive)	–
O=S(=O)(NCCNS(=O)(=O)c1ccccc1)c1ccccc1	-13.9% (inactive)	–
COc1cc([C@H](Cc2ccccc2)NC(C)=O)oc(=O)c1	–	17.8 µM (active)
CCCS(=O)(=O)N1CCC(n2c(C(F)(F)F)nc3cccnc32)CC1	33.3% (inactive)	–
COc1ccc(OC)c2sc(N3CCN(C(=O)C4COc5ccccc5O4)CC3)nc12 (stereo not given)	30.1% (inactive)	–
O=C(CSc1nc(=O)[nH]c2c1CCCC2)Nc1cc(C(F)(F)F)ccc1Cl	14% (inactive)	–
